Columns and labels:
[1] = target: PEG-3 (UniProt Q6IN02); experiment: inhibition of PEG-3 promoter-driven reporter – cell-based, HeLa, luciferase, CREF/GAPDH counter-screen panel, dose response (AID 624167); details: CREF/GAPDH counter-screens; HeLa PEG-Prom luciferase reporter, overnight, run 1, dose range 1, at 100 µM (top of the series) unless noted
[2] = target: PEG-3 (UniProt Q6IN02); experiment: as above; details: CREF/GAPDH counter-screens; HeLa PEG-Prom luciferase reporter, overnight, run 2, dose range 1, at 100 µM (top of the series) unless noted
[3] = system: Rat fibroblasts (CREF); experiment: as above; details: CREF/GAPDH counter-screens; run 1, dose range 1, at 100 µM (top of the series)
[4] = system: Rat fibroblasts (CREF); experiment: as above; details: CREF/GAPDH counter-screens; run 2, dose range 1, at 100 µM (top of the series)
[5] = target: Tumor necrosis factor receptor superfamily member 10B (Homo sapiens) (UniProt O14763); experiment: viability loss of caspase-8 NB7 cells with TRAIL – with/without TRAIL, luminescence panel, confirmation (AID 651596); details: NB7 neuroblastoma + caspase-8, TRAIL sensitization, NB7 Caspase-8, with TRAIL, mean of runs, at 10 µM, stronger effect = higher value
[6] = as above; details: NB7 neuroblastoma + caspase-8, without TRAIL, NB7 Caspase-8, without TRAIL, mean of runs, at 10 µM

PEG-3, sequence (Q6IN02 whole entry, looked up): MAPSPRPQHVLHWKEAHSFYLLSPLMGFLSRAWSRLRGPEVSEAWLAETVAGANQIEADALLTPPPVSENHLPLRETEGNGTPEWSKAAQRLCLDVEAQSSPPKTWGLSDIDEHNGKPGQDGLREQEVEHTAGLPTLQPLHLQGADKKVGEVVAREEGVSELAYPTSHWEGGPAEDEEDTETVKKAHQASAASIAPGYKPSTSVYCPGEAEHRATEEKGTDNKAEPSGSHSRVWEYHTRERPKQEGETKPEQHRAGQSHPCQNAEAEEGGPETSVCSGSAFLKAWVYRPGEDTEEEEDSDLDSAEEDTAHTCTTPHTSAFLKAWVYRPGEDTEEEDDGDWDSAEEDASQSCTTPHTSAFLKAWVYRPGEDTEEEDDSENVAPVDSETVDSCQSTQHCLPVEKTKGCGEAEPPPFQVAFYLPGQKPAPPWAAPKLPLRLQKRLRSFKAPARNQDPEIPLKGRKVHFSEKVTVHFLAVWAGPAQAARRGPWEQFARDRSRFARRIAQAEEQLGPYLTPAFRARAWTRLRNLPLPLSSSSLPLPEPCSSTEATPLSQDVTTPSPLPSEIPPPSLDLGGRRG
Tumor necrosis factor receptor superfamily member 10B (Homo sapiens), sequence (O14763 whole entry, looked up): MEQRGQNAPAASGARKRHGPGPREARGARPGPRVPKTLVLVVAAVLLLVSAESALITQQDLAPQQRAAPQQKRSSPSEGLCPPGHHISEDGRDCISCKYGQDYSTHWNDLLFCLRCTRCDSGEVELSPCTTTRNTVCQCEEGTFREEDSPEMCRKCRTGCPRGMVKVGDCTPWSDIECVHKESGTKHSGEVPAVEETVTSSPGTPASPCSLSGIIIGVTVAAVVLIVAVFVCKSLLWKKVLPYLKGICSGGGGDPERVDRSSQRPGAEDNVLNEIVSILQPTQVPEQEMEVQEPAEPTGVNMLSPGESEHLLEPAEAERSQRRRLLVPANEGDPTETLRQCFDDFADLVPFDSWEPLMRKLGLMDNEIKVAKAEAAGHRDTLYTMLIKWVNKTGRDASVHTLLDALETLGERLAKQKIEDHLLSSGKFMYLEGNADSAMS

SMILES	inhibition [1] [%]	inhibition [2] [%]	inhibition [3] [%]	inhibition [4] [%]	activity [5] [%]	activity [6] [%]
CN(C(=O)COC(=O)/C=C/c1cccc([N+](=O)[O-])c1)C1CCS(=O)(=O)C1 (centres undefined)	47.5	44.7	6.76	36.6		
C=CCn1c(C)cc(C(=O)CN2C(=O)c3ccccc3S2(=O)=O)c1C	94.5	96.6	99.2	96.4	88.8	91.4
COc1ccccc1CNCC(O)Cn1c2ccccc2c2ccccc21 (centres undefined)	102	98.7	99.2	98.9		
O=C(/C=C\Nc1ccc2c(c1)OCO2)c1ccccn1	102	95.1	98.9	97.2		
C/C(=N\NC(=O)c1n[nH]c2c1CCC2)c1cccs1	98.6	99.7	96.7	94.4	80.4	76.2
CN[C@H]1C[C@H]2c3[nH]c4ccc(-c5ccc(OC)cc5)cc4c3CCN2C(=O)[C@H]1[C@H](C)O	102	98.8	96	99.6		
Cc1cc(C(=O)CN2C(=O)c3ccccc3S2(=O)=O)c(C)n1-c1ccccc1	98.9	98	90.6	89.8		
Cc1ccc(C(=O)Nc2ncc([N+](=O)[O-])s2)cc1	91.3	96.1	85.9	88.8	68	62.8
O=C1c2cccc3cc([N+](=O)[O-])cc(c23)C(=O)N1CCN1CCCC1	102	99.1	80.3	83	41.1	67.3
Oc1[nH]c2ccc(Br)cc2c1N=NC(=S)N1CCOCC1	102	99	30.5	99.1		
Cc1cc(C(=O)CN2C(=O)c3ccccc3S2(=O)=O)c(C)n1CC1CCCO1 (centres undefined)	102	99.2	99.2	89.4	87.9	89
